Screening data (PubChem BioAssay)
Only some compounds are listed: those with a hit (about 28% of all), similar ones and a draw of the others.
CYP2C9 inh: inhibitors of human CYP2C9. P11712. inhibition, % at 5 µM. 96,000 tested, 20% active. AID 777. CYP2C9 Supersomes, luciferin-H conversion, luminescence;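 active means blocking of liver enzyme CYP2C9 beyond about 50% at 5 µM, limit read from the data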
Target sequence (P11712 whole entry, looked up): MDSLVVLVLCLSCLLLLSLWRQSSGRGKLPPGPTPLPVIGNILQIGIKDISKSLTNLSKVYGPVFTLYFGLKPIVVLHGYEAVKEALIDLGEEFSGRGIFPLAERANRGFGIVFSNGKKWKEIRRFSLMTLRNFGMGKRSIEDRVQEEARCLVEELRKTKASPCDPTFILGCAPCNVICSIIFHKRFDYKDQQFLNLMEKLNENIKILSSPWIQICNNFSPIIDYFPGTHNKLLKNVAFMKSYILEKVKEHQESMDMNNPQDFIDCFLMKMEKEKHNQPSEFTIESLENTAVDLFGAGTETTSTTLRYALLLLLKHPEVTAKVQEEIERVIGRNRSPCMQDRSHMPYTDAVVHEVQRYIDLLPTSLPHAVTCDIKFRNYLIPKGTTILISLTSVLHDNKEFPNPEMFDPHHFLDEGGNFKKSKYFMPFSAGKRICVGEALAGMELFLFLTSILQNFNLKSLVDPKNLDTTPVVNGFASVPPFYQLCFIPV
CD11b adhes inh: CD11b/CD18-fibrinogen binding inhibition. K562 CD11b/CD18 adhesion to fibrinogen, ATPlite luminescence; Mn2+ added to activate the integrin. inhibition, % at 10 µM. 93,000 tested, 0.54% active. AID 1497;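 active means primary inhibition of 50% or more at 10 µM, then 40% or more on retest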
CYP2C19 inh: human CYP2C19 inhibition. P33261. CYP2C19 Supersomes, luciferin-H EGE luminescence, 30 min. inhibition, % at 5 µM. 96,000 tested, 21% active;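 active means CYP2C19 inhibition above a set limit at 5 µM in the primary screen, cut at about 50% in these data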
CD11b adhes enh: enhancers of human CD11b/CD18 binding to fibrinogen. P05107+P11215. K562 CD11b/CD18 adhesion to fibrinogen, ATPlite luminescence. activation, % at 10 µM. 93,000 tested, 0.07% active. AID 1499;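 active means 10 µM primary screen giving 50% or more activity, confirmed by 40% or more on retest at that dose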
CYP2C9 activ: CYP2C9 (human) activation; recombinant CYP2C9, luciferin-H conversion, luminescence; hits give high values; factor 1 = untreated enzyme, 0 = blocked; activation factor at 5 µM; 96,000 tested, 1.4% active;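 active means activation factor of 2 or more for CYP2C9 at a 5 µM dose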
CYP2C19 activ: increases human CYP2C19 enzyme activity; P33261; recombinant CYP2C19, luciferin-H EGE luminescence; hits give high values; 0 = fully inhibited enzyme, 1 = untreated enzyme; activation factor at 5 µM; 96,000 tested, under 10 active;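 active means activation factor of at least 2 at 5 µM in the primary screen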
Numbers stand for hits.

Results for Cc1ccc2c(c1)N(CCC(=O)NCc1ccco1)C(=O)CO2 ?
CYP2C9 inh: inactive; CYP2C19 inh: inactive; CYP2C9 activ: inactive; CYP2C19 activ: inactive

What do the screens show for `CCc1cccc(CC)c1NC(=O)COC(=O)c1ccc(F)c(S(=O)(=O)N(CC)CC)c1`?
CD11b adhes inh: inactive; CD11b adhes enh: inactive

What do the screens show for `O=S(=O)(c1cccc(C(F)(F)F)c1)N1CCN(c2ccccc2)CC1`?
CYP2C9 inh: inactive; CD11b adhes inh: inactive; CYP2C19 inh: inactive; CD11b adhes enh: inactive; CYP2C9 activ: inactive; CYP2C19 activ: inactive

Results for COc1ccccc1NC(=O)Cn1c(=O)sc2ccccc21 ?
CYP2C9 inh: inactive; CD11b adhes inh: inactive; CYP2C19 inh: inactive; CD11b adhes enh: inactive; CYP2C9 activ: inactive; CYP2C19 activ: inactive

How did Cc1cccc(-n2nnc(C(=O)NC3CCCc4ccccc43)c2N)c1 (stereo unspecified) do in these assays?
CYP2C9 inh: inactive; CYP2C19 inh: inactive; CYP2C9 activ: inactive; CYP2C19 activ: inactive

How did O=C(CSc1ccccn1)Nc1nc2ccc(Br)cc2s1 do in these assays?
CYP2C9 inh: inactive; CYP2C19 inh: inactive; CYP2C9 activ: inactive; CYP2C19 activ: inactive

How did O=S(=O)(c1ccc2c(c1)oc1ccccc12)N1CCOCC1 do in these assays?
CYP2C9 inh: inactive; CD11b adhes inh: inactive; CYP2C19 inh: inactive; CD11b adhes enh: inactive; CYP2C9 activ: inactive; CYP2C19 activ: inactive

What do the screens show for `O=c1c(-c2nc3ccccc3s2)cccn1Cc1ccc(Cl)c(Cl)c1`?
CYP2C9 inh: 74; CD11b adhes inh: inactive; CYP2C19 inh: inactive; CD11b adhes enh: inactive; CYP2C9 activ: inactive; CYP2C19 activ: inactive

What do the screens show for `CCCOc1ccc(C2NC(=S)NC(c3ccccc3)=C2C(=O)Nc2ccc(C)cc2)cc1OC` (stereo unspecified)?
CD11b adhes inh: inactive; CD11b adhes enh: inactive

What do the screens show for `CCOC(=O)c1cnc(SC)nc1Sc1ccccc1`?
CYP2C9 inh: 60; CD11b adhes inh: inactive; CYP2C19 inh: inactive; CD11b adhes enh: inactive; CYP2C9 activ: inactive; CYP2C19 activ: inactive

How did O=C(NCCCO)c1ccc2[nH]c3ccccc3c2c1 do in these assays?
CYP2C9 inh: inactive; CD11b adhes inh: inactive; CYP2C19 inh: 64; CD11b adhes enh: inactive; CYP2C9 activ: inactive; CYP2C19 activ: inactive

Results for O=C(CN1CCCCC1)Nc1ccccc1 ?
CYP2C9 inh: inactive; CD11b adhes inh: inactive; CYP2C19 inh: inactive; CD11b adhes enh: inactive; CYP2C9 activ: inactive; CYP2C19 activ: inactive

What do the screens show for `Cc1ccc2nc(-c3ccc(NC(=O)CN(c4ccccc4C)S(C)(=O)=O)cc3)sc2c1`?
CYP2C9 inh: inactive; CD11b adhes inh: inactive; CYP2C19 inh: 92.4; CD11b adhes enh: inactive; CYP2C9 activ: inactive; CYP2C19 activ: inactive

What do the screens show for `CC(C)N1CC(O)=C(c2ccccc2)C1=N`?
CYP2C9 inh: inactive; CD11b adhes inh: inactive; CYP2C19 inh: inactive; CD11b adhes enh: inactive; CYP2C9 activ: inactive; CYP2C19 activ: inactive

What do the screens show for `Cc1ccccc1Cn1c(=O)n(CCC(=O)NCc2ccc3c(c2)OCO3)c(=O)c2ccccc21`?
CYP2C9 inh: inactive; CD11b adhes inh: inactive; CYP2C19 inh: inactive; CD11b adhes enh: inactive; CYP2C9 activ: inactive; CYP2C19 activ: inactive

How did O=C(/C=C/c1ccc2c(c1)OCO2)NCCSCc1ccc(Cl)cc1Cl do in these assays?
CYP2C9 inh: 73; CD11b adhes inh: inactive; CYP2C19 inh: inactive; CD11b adhes enh: inactive; CYP2C9 activ: inactive; CYP2C19 activ: inactive

How did CCOC(=O)C1CCN(CC(O)COc2ccc(C(C)(C)C)cc2)CC1 (stereo unspecified) do in these assays?
CYP2C9 inh: inactive; CD11b adhes inh: inactive; CYP2C19 inh: 56.0; CD11b adhes enh: inactive; CYP2C9 activ: inactive; CYP2C19 activ: inactive

Results for COCCNC(=O)CSc1ncnc2sccc12 ?
CYP2C9 inh: inactive; CYP2C19 inh: inactive; CYP2C9 activ: inactive; CYP2C19 activ: inactive

How did CCCn1cnc2cc(NCc3cccc(OC)c3)ccc21 do in these assays?
CYP2C9 inh: inactive; CYP2C19 inh: 59.1; CYP2C9 activ: inactive; CYP2C19 activ: inactive

What do the screens show for `CCOC(=O)C1CCN(S(=O)(=O)C(F)(F)c2nc3ccccc3s2)CC1`?
CYP2C9 inh: 65; CD11b adhes inh: inactive; CYP2C19 inh: 95; CD11b adhes enh: inactive; CYP2C9 activ: inactive; CYP2C19 activ: inactive

What do the screens show for `COc1cccc(C(c2nnnn2Cc2ccccc2)N2CCN(C(=O)c3ccco3)CC2)c1OC` (stereo unspecified)?
CYP2C9 inh: inactive; CD11b adhes inh: inactive; CYP2C19 inh: inactive; CD11b adhes enh: inactive; CYP2C9 activ: inactive; CYP2C19 activ: inactive

Results for CC(=O)Nc1sc2c(c1CN1CCN(c3ccc(F)cc3)CC1)CCCC2 ?
CYP2C9 inh: inactive; CD11b adhes inh: inactive; CYP2C19 inh: 86; CD11b adhes enh: inactive; CYP2C9 activ: inactive; CYP2C19 activ: inactive

What do the screens show for `Clc1ccc(-c2noc(CSc3nnc(Cc4cccs4)n3-c3ccccc3)n2)cc1`?
CYP2C9 inh: inactive; CD11b adhes inh: 69; CYP2C19 inh: inactive; CD11b adhes enh: inactive; CYP2C9 activ: inactive; CYP2C19 activ: inactive

What do the screens show for `O=C1c2ccccc2C(=O)C1Cc1cccc2ccccc12`?
CYP2C9 inh: 66.5; CD11b adhes inh: inactive; CYP2C19 inh: inactive; CD11b adhes enh: inactive; CYP2C9 activ: inactive; CYP2C19 activ: inactive

How did O=C(CCCCCN1C(=O)c2ccccc2C1=O)NCc1ccco1 do in these assays?
CYP2C9 inh: 60.2; CD11b adhes inh: inactive; CYP2C19 inh: inactive; CD11b adhes enh: inactive; CYP2C9 activ: inactive; CYP2C19 activ: inactive

Results for O=S(=O)(Nc1nc2ccccc2nc1Nc1ccc2c(c1)OCCO2)c1cccs1 ?
CYP2C9 inh: 93; CD11b adhes inh: 90; CYP2C19 inh: inactive; CD11b adhes enh: inactive; CYP2C9 activ: inactive; CYP2C19 activ: inactive

Results for COCCN1CCn2c(nc3cc(NC(=O)c4ccc(OC)cc4)ccc32)C1 ?
CYP2C9 inh: inactive; CD11b adhes inh: inactive; CYP2C19 inh: inactive; CD11b adhes enh: inactive; CYP2C9 activ: inactive; CYP2C19 activ: inactive

What do the screens show for `Cc1cc(Cl)ccc1OCC(=O)NC1CCCC1`?
CYP2C9 inh: 66.8; CD11b adhes inh: inactive; CYP2C19 inh: 98.1; CD11b adhes enh: inactive; CYP2C9 activ: inactive; CYP2C19 activ: inactive

What do the screens show for `COc1cc2c(cc1OC)C(c1ccccc1F)OC(=O)C2` (stereo unspecified)?
CD11b adhes inh: inactive; CD11b adhes enh: inactive

What do the screens show for `CCc1cccc(NC(=O)CCc2nc(-c3cccs3)no2)c1`?
CYP2C9 inh: 83; CD11b adhes inh: inactive; CYP2C19 inh: 93; CD11b adhes enh: inactive; CYP2C9 activ: inactive; CYP2C19 activ: inactive

What do the screens show for `O=C1C2C3C=CC(C2C(=O)N1CCCO)C1C2C(=O)N(CCCO)C(=O)C2C31` (stereo unspecified)?
CYP2C9 inh: inactive; CD11b adhes inh: inactive; CYP2C19 inh: inactive; CD11b adhes enh: inactive; CYP2C9 activ: inactive; CYP2C19 activ: inactive
